# JMJD2A Tudor inh: blocks the human JMJD2A Tudor domain; O75164; AlphaScreen JMJD2A-Tudor / H3K4me3 peptide binding; Potency, µM (titrated, usually from 114 µM), for inactives: at the top dose activity change, negative = inhibition, most hits filed as inhibitors; hit rate 4.4% among 390,000; AID 504339; further: on the % scale 0 is the no-effect control and ±100 the full control effect; nearly all actives have a fitted effect of over 50% in size
# Target sequence (O75164 whole entry, looked up, the tested form may be a part): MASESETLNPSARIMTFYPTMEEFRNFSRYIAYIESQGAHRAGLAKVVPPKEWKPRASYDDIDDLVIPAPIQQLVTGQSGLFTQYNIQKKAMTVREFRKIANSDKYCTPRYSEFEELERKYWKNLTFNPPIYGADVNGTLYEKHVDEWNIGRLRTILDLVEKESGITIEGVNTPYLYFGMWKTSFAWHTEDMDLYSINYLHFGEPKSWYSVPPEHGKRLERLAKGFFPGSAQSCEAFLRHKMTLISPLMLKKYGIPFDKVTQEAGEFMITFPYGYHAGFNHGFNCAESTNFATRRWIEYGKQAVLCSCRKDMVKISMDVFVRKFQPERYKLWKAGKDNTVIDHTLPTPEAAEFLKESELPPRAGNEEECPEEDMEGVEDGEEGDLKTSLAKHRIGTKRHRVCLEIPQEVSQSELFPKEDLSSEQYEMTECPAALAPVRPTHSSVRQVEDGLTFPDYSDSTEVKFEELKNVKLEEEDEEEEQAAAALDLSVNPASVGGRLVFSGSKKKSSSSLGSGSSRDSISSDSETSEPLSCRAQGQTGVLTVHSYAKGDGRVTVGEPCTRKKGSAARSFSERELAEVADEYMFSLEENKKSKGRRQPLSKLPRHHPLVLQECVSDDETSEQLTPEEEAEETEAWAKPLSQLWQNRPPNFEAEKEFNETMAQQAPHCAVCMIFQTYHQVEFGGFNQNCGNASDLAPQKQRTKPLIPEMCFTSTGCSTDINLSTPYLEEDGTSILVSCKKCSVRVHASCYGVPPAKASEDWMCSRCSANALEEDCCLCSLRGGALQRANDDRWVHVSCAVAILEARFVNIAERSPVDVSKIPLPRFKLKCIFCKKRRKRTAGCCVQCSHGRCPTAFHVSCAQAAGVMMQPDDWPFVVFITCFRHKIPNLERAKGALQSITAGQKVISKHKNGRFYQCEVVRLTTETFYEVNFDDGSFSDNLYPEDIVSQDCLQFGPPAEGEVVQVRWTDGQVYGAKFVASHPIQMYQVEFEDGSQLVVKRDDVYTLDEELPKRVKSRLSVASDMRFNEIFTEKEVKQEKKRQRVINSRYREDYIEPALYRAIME
# G9a block: inhibitors of human histone lysine methyltransferase G9a; Q96KQ7; G9a H3K9 monomethylation, AlphaScreen, 2 h; Potency, µM (series often up to 102 µM), inactives show at the highest dose activity, negative = inhibition, actives largely listed as inhibitors; hit rate 8.8% among 350,000; AID 504332; further: on the % scale 0 is the no-effect control and ±100 the full control effect; nearly all actives have a fitted effect of over 75% in size
#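 Signal arises when biotinylated H3K9 peptide, once monomethylated, bridges streptavidin donor and antibody-captured acceptor beads. Enzyme at 20 nM was preincubated 15 min with test compounds; peptide 500 nM and SAM 20 uM then reacted for 2 h.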
# HP1b chromo inh: HP1-beta chromodomain-methylated histone interaction inhibition; AlphaScreen HP1-beta / biotin-H3K9me3 peptide binding; hit rate 0.56% among 390,000; Potency, µM (series often up to 114 µM), without a hit: at the top dose activity change, negative = inhibition, most hits filed as inhibitors; further: nearly all actives have a fitted effect of over 70% in size
#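 AlphaScreen: HP1-beta (50 nM) preformed 30 min with biotin-H3(1-18)K9me3 peptide (50 nM) in PBS pH 7.4, 0.01% Tween-20. Compound added for 30 min at RT, then streptavidin donor/nickel chelate acceptor beads (10 ug/mL) for 30 min.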
# Sfp inh: blocks B. subtilis Sfp PPTase activity; Biochemical Sfp PPTase activity, qHTS; Potency, µM, without a hit: largest response in the series, negative = inhibition, actives largely listed as inhibitors; hit rate 3.5% among 310,000; AID 1490;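 further: the enzyme is Sfp with the accession as filed and its product quenches rhodamine fluorescence; 0% = enzyme reaction without inhibitor and -100% = no enzyme wells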
#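 Reaction rates are the 30-min fluorescence difference (ex 525, em 598 nm) in wells containing 15 nM Sfp, 5 uM rhodamine-CoA and 12.5 uM BHQ-2-YbbR at pH 7.6 with 10 mM MgCl2.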
# BAZ2B inh: BAZ2B (human) inhibition | Q9UIF8 | AlphaScreen BAZ2B-H3K14Ac peptide displacement | Potency, µM (series often up to 114 µM), for the others: at the highest dose activity change, negative = inhibition, most hits filed as inhibitors | hit rate 4.4% among 360,000; further: on the % scale 0 is the no-effect control and ±100 the full control effect; nearly all actives have a fitted effect of over 60% in size
#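 AlphaScreen displacement of biotin-H3(5-23)K14Ac peptide (50 nM final) from BAZ2B (50 nM final) in PBS pH 7.4, 0.01% Tween-20; complex preformed 30 min RT, then compounds (top 110 uM) 30 min RT, beads 20 min dark.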
# The depositor's hits bear a star; ? = inconclusive; · = not tested or not shown; ! = not confirmed by another sample; [ ] = remark or other dose. Hits are enriched below; roughly 12% of the tested compounds scored in any of these assays. The call rests on the fitted dose curve; in most records, active means well fitted curve in the direction sought with a large enough effect; inconclusive means small, poorly fitted or top-dose-only effect, or another doubt; inactive means no such curve, though single readings can be large; an effect the other way counts as inactive or inconclusive. Potency means the concentration at half of the fitted maximal effect.
SMILES,JMJD2A Tudor inh,G9a block,HP1b chromo inh,Sfp inh,BAZ2B inh
Cc1cc(Cl)cc(Cl)c1OCCOc1cccc2cccnc12,-8.7%,23.8%[12.7 µM],17.4%,?,4.4%
COc1cc(/C=N/Nc2nc(=O)[nH]nc2C)cc(OC)c1O,?,?,-13.3%,35.5µM*,2.9%
COc1ccc(NC(=O)CN2CCC(C)CC2)cc1,-6.3%,-6.3%[59 µM],21.6%,18.9%,-2.4%
COc1ccc(Nc2ncc3c(n2)CCN(Cc2ccccc2C)C3)c(OC)c1,-32.1%,?,7.2%,·,?
COc1ccc(C(=O)COC(=O)CN2C(=O)NC3(CC(C)CC(C)(C)C3)C2=O)c(OC)c1 (configuration not stated),-16.0%,-8.6%[2.33 µM],5.5%,·,-5.8%
COc1cccc(C(=O)NC2CC3CCCC(C2)N3CC(=O)Nc2ccccc2)c1 (configuration not stated),-29.8%[57.1 µM],-14.6%[12.7 µM],52.2%,-12.1%,?
COc1ccc(OC)c(C(=O)/C=C/c2cccnc2)c1,-8.2%,50.1µM*,35.2%,-28.2%,-40.5%
CCOC(=O)C1CCN(CC(=O)Nc2ccc(OC)c(Cl)c2)CC1,2.82µM*,10µM*,?,-14.0%,50.1µM*
CCOC(=O)c1c(C2COc3ccccc3O2)csc1NC(=O)c1ccco1 (configuration not stated),31.6µM*,1.58µM*,17.8µM*,?,?
CC(C(=O)Nc1ccc2nccnc2c1)N1C(=O)C2C3C=CC(C3)C2C1=O (configuration not stated),-6.4%,-4.7%[59 µM],34.8%,25.0%,-5.5%
O=C(O)CCCNC1=NCCC1,-6.0%,25.0%,12.5%,9.2%,-2.7%
O=C(COc1cccnc1[N+](=O)[O-])Nc1c(Cl)cccc1Cl,-15.9%,·,10.7%[57 µM],·,·
CC1CCCc2sc3nc(N4CCN(CCO)CC4)n4ncnc4c3c21 (configuration not stated),?,-1.3%[59 µM],-14.0%,-14.2%,-29.9%
O=C(CCCN1C(=O)/C(=C/c2cccc(Br)c2)SC1=S)Nc1ccccn1,?,?,8.91µM*,4.9%,?
CCOc1ccc(CCNC(=O)C2(c3ccccc3)CC2)cc1OCC,-12.8%,27.7%,29.5%,10.1%,-21.4%
COc1ccccc1NC(=O)c1ccccc1-c1ccccc1C(=O)O,0.4%,-4.6%[59 µM],35.4%,14.6%,0.9%
FC(F)(F)c1cnc(NNC(=S)Nc2cccnc2)c(Cl)c1,-34.8%,22.4µM*,-1.5%,-26.4%,-0.5%
CC(C)(CCl)C(=O)Nc1ccc(OC(F)(F)F)cc1,0.7%,-1.5%,60.6%,13.5%,9.9%
O=C(O)c1cccc(Cn2cc(Cl)cn2)c1,-10.6%,-21.3%[59 µM],25.5%,8.5%,?
CCN(CC(=O)Nc1ccc(NC(C)=O)cc1)CC(=O)Nc1ccc(F)c(Cl)c1,-15.2%,-1.4%,30.5%,-7.2%,-10.5%
NC(=O)[C@@H]1CCCNc2c(F)cc([N+](=O)[O-])cc2C(=O)N[C@@H](CCC(=O)O)C(=O)N[C@@H](CO)C(=O)N1,-22.1%,79.4µM*,23.9%,6.3%,-35.8%
O=C(O)C1CCCCC1C(=O)NCCCN1CCOCC1 (configuration not stated),-12.5%,-2.8%[59 µM],16.6%,28.7%,3.8%
CC(C)(C)c1cn(-c2ccccc2)c(=S)[nH]1,22.4µM*,7.94µM*,12.9%,-17.7%,?
O=C(Nc1ccccc1)c1ccc(-c2ccc([N+](=O)[O-])cc2)o1,?,35.5µM*,?,50.1µM*,-11.4%
CCc1nc2nc(C)c(NS(=O)(=O)c3ccc(F)cc3)c(=O)n2[nH]1,-2.8%,25.1µM*,-11.0%,9.6%,12.0%
SMILES,JMJD2A Tudor inh,G9a block,HP1b chromo inh,Sfp inh,BAZ2B inh
CC(C)=CCC/C(C)=C/C(N)=O,-7.7%,17.8%,17.1%[57 µM],?,-36.6%
CC1CC(N(C(=O)c2ccc(Cl)cc2)c2ccccc2)c2ccccc2N1C(=O)c1ccco1 (configuration not stated),-33.0%,44.7µM*,7.9%,2.5%,-33.7%
CCC(CC)NC(=O)COC(=O)CCC(=O)c1ccc(Cl)cc1,5.7%,-0.5%,53.5%,10.5%,·
O=C(c1ccc(C(F)(F)F)cc1)N1CCCCC1,1.6%,-1.2%[12.7 µM],13.0%,11.2%,5.1%
O=C(CCNS(=O)(=O)c1cccc(Cl)c1)OCC(=O)N1CCN(C(=O)c2ccco2)CC1,?,1.7%[2.33 µM],5.7%,·,-8.6%
Cc1ccccc1-n1c(SCC(=O)NC2CCS(=O)(=O)C2)nc2ccccc2c1=O (configuration not stated),-8.3%,50.1µM*,19.6%,·,6.7%
CCCNC(=O)CC(NS(=O)(=O)c1ccc(NC(C)=O)cc1)C(C)C (configuration not stated),3.5%,-22.6%,43.7%,23.3%,0.4%
Fc1ccc(N2CCN(C3=Nc4cccc5cccc3c45)CC2)cc1,25.1µM*,39.8µM*,?,7.5%,35.5µM*
COc1ccc(C(=O)n2nc(-c3ccco3)nc2SC)cc1OC,?,20µM*,16.3%,?,-34.4%
CCn1c(C)c(C)c2cc(C(=O)NCCCN3CCCCC3)ccc21,?,?,1.2%,3.7%,39.8µM*!
COc1ccccc1S(=O)Cc1ccc(C(=O)NCCc2ccc(Cl)cc2)o1 (configuration not stated),-7.6%,39.8µM*,71.8%,-7.2%,0.6%
COc1cc(-c2nc(N)n[nH]2)cc(OC)c1OC,-6.6%,-37.8%,34.9%,1.2%,-1.8%
O=C1Cc2cc(CCN3CCN(c4nsc5ccccc45)CC3)c(Cl)cc2N1,·,10.6µM*,·,-14.9%,?
CCC(Oc1ccccc1)C(=O)Nc1ccccc1C(=O)N1CCOCC1 (configuration not stated),-15.3%,9.2%,29.2%,9.6%,-13.2%
COCCn1c(=O)[nH]c2cc(C(=O)NCCN3CCN(c4ccccc4)CC3)ccc2c1=O,-13.2%,3.2%[2.33 µM],6.4%,13.1%,2.2%
O=C(NCCCN1CCOCC1)c1ccc(CNS(=O)(=O)c2ccc(F)cc2)cc1,-8.3%,-3.3%,19.0%,11.4%,1.1%
COC(=O)C1=C(C)NC(=O)/C1=C\c1cc(C)n(-c2ccccc2)c1C,?,39.8µM*,-14.7%,?,?
Cc1cc(C(c2ccc(O)cc2)c2cc(C)c(O)cc2C)c(C)cc1O,-34.0%,10.8%[0.501 µM],5.0%,7.5%,?
COc1ccc(C(=O)Nc2ccc3c(c2)CCCN3S(=O)(=O)c2ccc(C)cc2)c(OC)c1,0.7%,17.6%[59 µM],37.7%,·,-16.1%
COCCCNC(=O)C1=CCN(S(=O)(=O)c2ccc(C)cc2)CC1,-3.8%,35.5µM*,48.2%,8.5%,-12.4%[57.1 µM]
COc1cc2oc(=O)cc(-c3ccc(-c4cccc(N)c4)cc3)c2c(OC)c1OC,·,28.2µM*,·,-27.4%,·
CCOC(=O)C1CCCN(CCC(=O)Nc2cc(C)cc(C)c2)C1 (configuration not stated),-9.0%,18.0%,29.4%,-10.4%,-4.5%
O=C(O)C(Cc1c[nH]c2ccccc12)NS(=O)(=O)c1cccc2nsnc12 (configuration not stated),-4.6%[57.1 µM],?,16.1%,56.2µM*,-30.7%

# High-throughput results (PubChem)
